The full list was thinned out, with hits kept by preference.
TTR transcr act – TTR transcription activators in neuroblastoma reporter cells, primary screen, cell-based, luminescence, SH-SY5Y, TTR promoter Gaussia luciferase. 1.3% of 92,000 active. activation, % at 16.7 µM. 100% = recombinant luciferase protein wells;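 active = activation above the mean of all tested compounds plus 3 SD, cut at about 9.5% in these data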;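 note: cells exposed to compounds for one day before reading; 0% = median of all test compound wells on the plate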
TTR inh HuH7 – TTR promoter reporter inhibitors in hepatoma cells, counter-screen for TTR transcription activator project, cell-based, luminescence, HuH7 hepatoma; shares compounds with TTR transcr act; HuH7 TTR promoter-Gaussia luciferase reporter; inhibition, % at 16.7 µM; 4% of 1,100 active; AID 1117279, 2014;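 active = average inhibition above the solvent-only control wells' mean plus 3 SD, cut at about 15% in these data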;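 note: 0% = cells with DMSO only and 100% = cells with inhibitor control FD; inhibitors lower well luminescence so higher value means more inhibition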
TTR act confirm – TTR transcription activators, retest, confirmation, cell-based, luminescence, SH-SY5Y, triplicate | shares compounds with TTR transcr act | SHSY5Y TTR promoter Gaussia luciferase; 100% = purified Lucia enzyme wells, no cells | activation, % at 16.7 µM | 1,100 tested, under 10 active;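 active = mean activation above a set limit taken from the earlier primary screen, cut at about 11% in these data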;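 note: 0% = DMSO-treated cells and 100% = recombinant Lucia luciferase without cells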
An asterisk follows results filed as active.

SMILES	TTR transcr act	others
O=C(Nc1ccc2c(c1)OCO2)OC1CC2CC1[C@H]1CCCCN1[C@H]2Cc1ccccc1 (some centres not stated)	0.3
O=C(NCCc1ccccc1)C1CCN(S(=O)(=O)c2cccc3nonc23)CC1	-2.9
NC1=NC(=O)/C(=C/c2ccccc2OCC(=O)Nc2ccc(F)cc2)S1	9.9*	TTR inh HuH7=5.1;TTR act confirm=0.0
COC(=O)[C@]12C[C@H](CC(=O)NCc3ccc(C)o3)C(=O)N(CCC3=CCCCC3)C1=C[C@H](C1CCCC1)O[C@@H]2C	-1.0
Cc1cc(C)cc(-n2ncc3c2CCCC3NC(=O)c2cc(C)[nH]n2)c1 (configuration not stated)	-1.9
O=C1/C(=C/c2ccncc2)CCC/C1=C\c1ccncc1	-6.0
COc1ccc(S(=O)(=O)Nc2ccc3c(c2)OCO3)cc1OC	16.7*	TTR inh HuH7=-14.8;TTR act confirm=-0.2
Cc1ccccc1NC(=O)OC1CC2CC1[C@H]1CCCCN1[C@H]2Cc1ccccc1 (some centres not stated)	-2.3
COC(=O)C1=C(C)NC(=O)C1(NC(=O)c1ccncc1)C(F)(F)F (configuration not stated)	-1.3
O=C(Cc1ccc(Cl)cc1)Nc1cccc(-c2nnc(-c3ccco3)o2)c1	-0.4
CCOC(=O)CSCC(=O)Nc1ccc(S(=O)(=O)N2CCCCC2)cc1	-2.1
CSc1ncccc1C(=O)OCC(=O)NCc1cccs1	2.4
CCn1c(SCC(=O)NC2CCCCC2)nc2c(c1=O)SCC2	0.5
O=S1(=O)c2ccc(N3CCC[C@H]3CO)cc2OCCCN1C1CC1	1.2
O=C(CN(C(=O)OCC1c2ccccc2-c2ccccc21)[C@@H](Cc1ccccc1)C(=O)O)OCc1ccc(C(=O)NCc2ccccc2)cc1	11.8*	TTR inh HuH7=-20.8;TTR act confirm=1.6
O=C(OCc1cn(Cc2ccc(C(F)(F)F)cc2)nn1)N1CCCC1	-1.2
CS(=O)(=O)N1N=C(c2ccco2)CC1c1ccc(Br)cc1 (configuration not stated)	17.7*	TTR inh HuH7=-18.6;TTR act confirm=-0.2
CC(=O)COc1ccc2c(C)c(C)c(=O)oc2c1	13.8*	TTR inh HuH7=-9.4;TTR act confirm=8.3
Cc1nc(SCc2ccccc2)c([N+](=O)[O-])[nH]1	-1.8
Cc1ccc(C)c(SCC(=O)NCc2ccco2)c1	-0.1
Fc1cc(F)cc(NC(=S)Nc2ccccc2N2CCOCC2)c1	11.8*	TTR inh HuH7=-2.8;TTR act confirm=-0.9
CCOCCn1c(CN2CCc3ccccc3C2)nc2c1c(=O)n(C)c(=O)n2C	12.8*	TTR inh HuH7=2.5;TTR act confirm=-0.5
O=[N+]([O-])c1ccc(N/N=C2/CCCCC2c2ccccn2)cc1 (configuration not stated)	-0.8
CCOC(=O)Cc1nnc(Nc2cc(C)ccc2C)c2ccccc12	0.4
O=C(CNC(=O)c1ccccc1)NCC(=O)OCC(=O)c1ccccc1Cl	1.6
SMILES	TTR transcr act	others
[N-]=[N+]=N[C@@H](CCN1CC[C@H](O)CCC1=O)c1ccccc1	4.1
CC(C)(C)CCN1C[C@@H]2C(CNC(=O)c3cc(Cl)cc(Cl)c3)[C@@H]2C1 (some centres not stated)	-1.9
COc1ccc(-c2cn(CCO)c(-c3ccc(Cl)nc3)n2)cc1	-2.1
COc1ccc(OC)c(N/C=C2/CCCCC2=O)c1	10.6*	TTR inh HuH7=3.5;TTR act confirm=0.9
O/N=C1\CCCc2c1nc(-c1ccccc1F)n2O	-2.3
NC(=O)c1nsc(C(=O)N(CC(=O)NC2CCCCC2)c2cccc(F)c2)c1N	1.3
CC(C)(C)c1cc(C(=O)NC2CC2)n(Cc2ccc(F)cc2)n1	9.7*	TTR inh HuH7=-28.3;TTR act confirm=0.7
O=C(NCc1ccncc1)[C@@H]1CCCN1C(=O)[C@H]1CCCN1C(=O)c1c(F)cccc1F	0.0
Cc1ccc(C)c(N2CCN(C(=O)CCc3nc(-c4ccccc4Br)no3)CC2)c1	-0.9
Cc1cc(C)nc(NS(=O)(=O)c2ccc(NC(=O)C3CC(=O)N(c4ccccc4)C3)cc2)n1 (configuration not stated)	-1.1
CCCCOC(=O)C1C2CCC(O2)C1C(=O)OCC (configuration not stated)	2.0
O=C1C(C23CC4CC(CC(C4)C2)C3)C(=O)N(c2ccccc2)N1c1ccccc1	51.3*	TTR inh HuH7=1.6;TTR act confirm=-0.2
CCn1c(Cc2ccccc2)n[nH]c1=S	-0.3
Cc1ccc(NC(=O)N2CCCC2C(=O)NCc2ccc3c(c2)OCO3)cc1 (configuration not stated)	0.0
Cc1ccc(C#N)c(SCc2cc3c(cc2Cl)OCO3)n1	6.5
O=C(O)C1CCCC2CN3CCc4c([nH]c5ccccc45)C3C(O)C21 (configuration not stated)	2.1
COc1ccc(C(c2nnnn2Cc2ccccc2)N2CCN(C(=O)c3ccco3)CC2)cc1 (configuration not stated)	-3.6
CC1CCCC(C)N1C(=O)COC(=O)c1ccc[nH]c1=O (configuration not stated)	-2.1
CCOC(=O)NC(CC(=O)O)c1ccc(OC)c(OC)c1 (configuration not stated)	9.7*	TTR inh HuH7=5.8;TTR act confirm=-0.9
CC(C)c1ccccc1NC(=O)C1CCCN(C(=O)c2ccc(Cl)cc2)C1 (configuration not stated)	0.0

High-throughput results from PubChem BioAssay.
